Results as given in the supplement of paper PMC11732987, “Enantioselective OTUD7B fragment discovery through chemoproteomics screening and high-throughput optimisation” (Communications Chemistry, 2025).

Assays:
Test in all cases: log2 ratio of Biotin-Ahx-Ub-VS probe labelling (fragment/DMSO); higher = less target engagement (more negative = stronger competition), active = hit call of the paper (q ≤ 0.05, log2 ratio ≤ -1)
Settings in all cases: compound concentration: 200 uM; treatment time: 3 h
USP42 = target: T1, USP42 (UniProt Q9H9J4)
T1 sequence (whole entry): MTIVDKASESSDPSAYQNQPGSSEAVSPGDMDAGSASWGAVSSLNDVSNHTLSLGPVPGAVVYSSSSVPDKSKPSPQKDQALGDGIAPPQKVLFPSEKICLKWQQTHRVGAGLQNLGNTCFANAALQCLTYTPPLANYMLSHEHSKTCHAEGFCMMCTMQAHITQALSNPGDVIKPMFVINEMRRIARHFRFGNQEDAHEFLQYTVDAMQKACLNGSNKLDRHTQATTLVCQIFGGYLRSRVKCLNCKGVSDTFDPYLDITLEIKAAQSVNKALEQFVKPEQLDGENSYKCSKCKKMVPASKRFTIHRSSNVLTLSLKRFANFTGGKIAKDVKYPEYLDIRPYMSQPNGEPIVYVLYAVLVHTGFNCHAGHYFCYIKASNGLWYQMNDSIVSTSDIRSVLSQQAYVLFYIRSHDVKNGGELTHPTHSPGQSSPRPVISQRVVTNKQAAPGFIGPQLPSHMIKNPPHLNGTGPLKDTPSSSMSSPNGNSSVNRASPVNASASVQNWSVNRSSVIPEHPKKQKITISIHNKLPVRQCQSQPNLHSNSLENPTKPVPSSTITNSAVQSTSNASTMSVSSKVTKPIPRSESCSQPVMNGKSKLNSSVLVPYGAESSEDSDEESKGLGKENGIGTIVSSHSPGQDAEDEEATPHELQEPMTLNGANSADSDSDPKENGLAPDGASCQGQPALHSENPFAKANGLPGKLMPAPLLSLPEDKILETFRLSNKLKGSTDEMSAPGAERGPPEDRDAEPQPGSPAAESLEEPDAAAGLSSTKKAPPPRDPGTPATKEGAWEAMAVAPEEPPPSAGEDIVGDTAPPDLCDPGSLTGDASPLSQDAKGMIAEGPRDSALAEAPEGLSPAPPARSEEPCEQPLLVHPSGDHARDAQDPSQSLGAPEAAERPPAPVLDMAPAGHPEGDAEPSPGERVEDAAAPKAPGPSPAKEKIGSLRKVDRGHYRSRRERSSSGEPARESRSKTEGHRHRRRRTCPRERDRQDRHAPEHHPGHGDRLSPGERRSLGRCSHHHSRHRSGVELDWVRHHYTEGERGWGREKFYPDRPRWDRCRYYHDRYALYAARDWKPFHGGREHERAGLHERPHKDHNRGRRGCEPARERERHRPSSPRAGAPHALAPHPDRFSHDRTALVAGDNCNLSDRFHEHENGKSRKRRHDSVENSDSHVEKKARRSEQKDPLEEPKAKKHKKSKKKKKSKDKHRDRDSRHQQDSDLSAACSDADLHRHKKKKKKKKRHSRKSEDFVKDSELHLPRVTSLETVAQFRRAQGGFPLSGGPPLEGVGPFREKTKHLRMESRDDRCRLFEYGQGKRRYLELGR
Method in brief: (§1)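 HEK293T lysate (495 µg per sample, in Tris/CHAPS/IGEPAL buffer with protease inhibitors) was exposed in triplicate for 3 h to fragment at 200 µM or to vehicle, then to Biotin-Ahx-Ub-VS at 0.5 µM final for 1 h. Labelled DUBs were enriched on NeutrAvidin, digested with LysC and trypsin, and analysed by diaPASEF LC-MS/MS. Spectronaut label-free quantities were normalised to the global median, and values are average log2 ratios of fragment over vehicle from an unpaired t-test. Only proteins with ≥2 unique peptides were used.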

USP46 = USP46 (UniProt P62068)
Method in brief: as §1

USP47 = target: T2, USP47 (UniProt Q96K76)
T2 sequence (whole entry): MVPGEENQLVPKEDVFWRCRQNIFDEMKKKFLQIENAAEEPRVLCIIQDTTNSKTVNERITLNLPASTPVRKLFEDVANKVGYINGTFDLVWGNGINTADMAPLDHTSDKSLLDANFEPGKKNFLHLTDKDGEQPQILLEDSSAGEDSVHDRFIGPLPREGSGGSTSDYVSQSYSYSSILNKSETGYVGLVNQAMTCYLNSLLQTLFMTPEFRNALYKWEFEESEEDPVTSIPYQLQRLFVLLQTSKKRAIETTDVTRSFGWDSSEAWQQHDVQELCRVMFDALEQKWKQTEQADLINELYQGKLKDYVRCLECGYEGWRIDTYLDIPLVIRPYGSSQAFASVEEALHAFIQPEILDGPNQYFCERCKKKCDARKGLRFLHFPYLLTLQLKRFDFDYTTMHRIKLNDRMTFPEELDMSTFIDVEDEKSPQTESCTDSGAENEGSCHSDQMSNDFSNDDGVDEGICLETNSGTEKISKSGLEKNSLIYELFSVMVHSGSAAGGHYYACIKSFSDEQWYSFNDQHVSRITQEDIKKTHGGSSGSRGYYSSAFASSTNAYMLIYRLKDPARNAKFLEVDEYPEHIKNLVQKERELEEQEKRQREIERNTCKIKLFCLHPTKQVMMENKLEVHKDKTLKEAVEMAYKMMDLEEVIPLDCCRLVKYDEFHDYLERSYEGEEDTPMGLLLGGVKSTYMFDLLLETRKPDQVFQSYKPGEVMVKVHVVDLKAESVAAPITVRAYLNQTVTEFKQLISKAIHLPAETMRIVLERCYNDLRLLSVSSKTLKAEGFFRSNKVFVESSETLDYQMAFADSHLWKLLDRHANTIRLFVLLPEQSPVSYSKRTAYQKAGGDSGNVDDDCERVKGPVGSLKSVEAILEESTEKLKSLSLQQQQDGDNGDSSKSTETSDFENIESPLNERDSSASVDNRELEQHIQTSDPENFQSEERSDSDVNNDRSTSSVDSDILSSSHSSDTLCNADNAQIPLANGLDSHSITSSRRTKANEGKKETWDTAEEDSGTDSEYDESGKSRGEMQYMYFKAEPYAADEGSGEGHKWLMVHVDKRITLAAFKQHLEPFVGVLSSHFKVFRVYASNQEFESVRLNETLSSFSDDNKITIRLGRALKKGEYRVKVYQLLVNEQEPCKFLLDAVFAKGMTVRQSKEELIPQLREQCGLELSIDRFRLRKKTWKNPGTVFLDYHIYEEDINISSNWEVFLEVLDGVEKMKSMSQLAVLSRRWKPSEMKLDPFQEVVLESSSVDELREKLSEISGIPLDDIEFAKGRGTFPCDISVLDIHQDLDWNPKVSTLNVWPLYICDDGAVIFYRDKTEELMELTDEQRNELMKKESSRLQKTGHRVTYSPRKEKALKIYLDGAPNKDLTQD
Method in brief: as §1

USP48 = target: T3, USP48 (UniProt Q86UV5)
T3 sequence (whole entry): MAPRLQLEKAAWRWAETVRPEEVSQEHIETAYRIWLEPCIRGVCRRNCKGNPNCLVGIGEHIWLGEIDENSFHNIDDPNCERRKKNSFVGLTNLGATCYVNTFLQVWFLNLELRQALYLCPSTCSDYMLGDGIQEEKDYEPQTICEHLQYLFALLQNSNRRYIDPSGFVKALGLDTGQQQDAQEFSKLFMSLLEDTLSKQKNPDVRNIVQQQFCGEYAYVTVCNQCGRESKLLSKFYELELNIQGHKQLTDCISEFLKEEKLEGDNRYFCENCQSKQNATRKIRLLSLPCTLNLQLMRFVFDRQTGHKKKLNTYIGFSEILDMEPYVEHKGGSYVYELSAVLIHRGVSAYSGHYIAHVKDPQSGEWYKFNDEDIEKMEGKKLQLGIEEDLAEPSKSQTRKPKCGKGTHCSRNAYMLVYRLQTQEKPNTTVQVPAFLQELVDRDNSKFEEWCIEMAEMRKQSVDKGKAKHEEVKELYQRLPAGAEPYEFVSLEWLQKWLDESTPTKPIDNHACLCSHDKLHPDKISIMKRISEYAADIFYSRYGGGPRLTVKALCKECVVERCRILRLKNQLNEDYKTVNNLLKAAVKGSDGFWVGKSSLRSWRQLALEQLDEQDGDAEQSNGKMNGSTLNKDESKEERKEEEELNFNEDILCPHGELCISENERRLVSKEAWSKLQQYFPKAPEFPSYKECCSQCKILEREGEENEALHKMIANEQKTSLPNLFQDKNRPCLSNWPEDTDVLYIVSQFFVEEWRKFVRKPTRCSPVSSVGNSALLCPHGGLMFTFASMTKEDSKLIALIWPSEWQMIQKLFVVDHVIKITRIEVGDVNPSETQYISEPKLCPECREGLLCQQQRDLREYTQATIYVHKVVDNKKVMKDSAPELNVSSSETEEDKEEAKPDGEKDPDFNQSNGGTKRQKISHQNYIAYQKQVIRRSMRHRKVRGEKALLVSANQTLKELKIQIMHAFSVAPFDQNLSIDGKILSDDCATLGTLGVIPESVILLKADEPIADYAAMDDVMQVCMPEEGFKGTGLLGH
Method in brief: as §1

USP5 = target: T4, USP5 (UniProt P45974)
T4 sequence (whole entry): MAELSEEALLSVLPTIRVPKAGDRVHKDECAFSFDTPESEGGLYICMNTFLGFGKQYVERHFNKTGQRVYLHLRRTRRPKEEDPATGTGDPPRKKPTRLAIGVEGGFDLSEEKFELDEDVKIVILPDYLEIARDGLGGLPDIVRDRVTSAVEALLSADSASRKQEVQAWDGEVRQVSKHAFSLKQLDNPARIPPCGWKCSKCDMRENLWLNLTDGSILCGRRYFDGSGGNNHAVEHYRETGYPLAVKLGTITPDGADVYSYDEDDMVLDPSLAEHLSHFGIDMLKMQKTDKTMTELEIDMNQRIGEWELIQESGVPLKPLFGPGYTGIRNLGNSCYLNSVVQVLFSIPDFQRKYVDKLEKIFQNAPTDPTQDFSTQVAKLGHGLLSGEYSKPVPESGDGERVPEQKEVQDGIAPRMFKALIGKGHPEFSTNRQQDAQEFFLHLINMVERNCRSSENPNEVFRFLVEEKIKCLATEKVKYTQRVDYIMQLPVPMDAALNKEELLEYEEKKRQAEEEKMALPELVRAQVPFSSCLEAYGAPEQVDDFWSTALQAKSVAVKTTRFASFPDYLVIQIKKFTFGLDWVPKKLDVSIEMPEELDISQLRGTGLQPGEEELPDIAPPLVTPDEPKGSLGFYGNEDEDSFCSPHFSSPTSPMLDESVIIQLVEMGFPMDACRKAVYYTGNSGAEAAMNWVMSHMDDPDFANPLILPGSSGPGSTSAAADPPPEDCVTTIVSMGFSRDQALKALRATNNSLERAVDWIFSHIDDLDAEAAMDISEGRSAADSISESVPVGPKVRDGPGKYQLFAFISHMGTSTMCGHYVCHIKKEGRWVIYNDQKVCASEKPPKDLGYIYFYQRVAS
Method in brief: as §1

USP54 = USP54 (UniProt Q70EL1)
Method in brief: as §1

USP7 = USP7 (UniProt Q93009)
Method in brief: as §1

USP8 = target: T5, USP8 (UniProt P40818)
T5 sequence (whole entry): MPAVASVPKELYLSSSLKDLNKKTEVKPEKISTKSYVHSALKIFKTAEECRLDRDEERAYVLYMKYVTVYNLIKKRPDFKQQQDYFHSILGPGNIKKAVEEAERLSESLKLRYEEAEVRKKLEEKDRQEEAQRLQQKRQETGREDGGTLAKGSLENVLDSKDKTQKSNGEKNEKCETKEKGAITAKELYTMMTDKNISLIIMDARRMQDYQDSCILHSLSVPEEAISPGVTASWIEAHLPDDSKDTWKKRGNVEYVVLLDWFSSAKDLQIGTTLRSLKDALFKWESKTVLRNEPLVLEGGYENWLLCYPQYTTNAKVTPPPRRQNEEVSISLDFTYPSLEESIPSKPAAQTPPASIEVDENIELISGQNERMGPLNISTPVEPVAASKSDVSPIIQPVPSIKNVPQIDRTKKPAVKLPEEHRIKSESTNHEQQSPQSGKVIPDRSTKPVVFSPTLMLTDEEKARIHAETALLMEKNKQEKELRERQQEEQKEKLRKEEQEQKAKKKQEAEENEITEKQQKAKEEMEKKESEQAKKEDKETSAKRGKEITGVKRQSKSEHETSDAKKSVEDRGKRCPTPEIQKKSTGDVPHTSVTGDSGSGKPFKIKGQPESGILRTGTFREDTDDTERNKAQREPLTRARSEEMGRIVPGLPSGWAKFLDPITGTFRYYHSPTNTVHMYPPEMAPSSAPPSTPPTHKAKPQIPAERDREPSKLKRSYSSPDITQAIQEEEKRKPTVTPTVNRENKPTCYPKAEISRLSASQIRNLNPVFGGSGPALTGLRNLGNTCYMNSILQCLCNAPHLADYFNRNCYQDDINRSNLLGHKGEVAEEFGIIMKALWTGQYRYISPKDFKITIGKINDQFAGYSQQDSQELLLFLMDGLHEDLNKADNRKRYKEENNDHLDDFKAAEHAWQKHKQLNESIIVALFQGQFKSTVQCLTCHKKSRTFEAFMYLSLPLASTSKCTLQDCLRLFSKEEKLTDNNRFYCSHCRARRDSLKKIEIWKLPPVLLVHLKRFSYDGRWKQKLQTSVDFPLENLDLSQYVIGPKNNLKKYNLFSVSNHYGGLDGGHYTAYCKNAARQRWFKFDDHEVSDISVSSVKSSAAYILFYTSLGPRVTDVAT
Method in brief: as §1

Measured: log2 ratio of Biotin-Ahx-Ub-VS probe labelling

Sequence of USP7 (Q93009 whole entry, looked up): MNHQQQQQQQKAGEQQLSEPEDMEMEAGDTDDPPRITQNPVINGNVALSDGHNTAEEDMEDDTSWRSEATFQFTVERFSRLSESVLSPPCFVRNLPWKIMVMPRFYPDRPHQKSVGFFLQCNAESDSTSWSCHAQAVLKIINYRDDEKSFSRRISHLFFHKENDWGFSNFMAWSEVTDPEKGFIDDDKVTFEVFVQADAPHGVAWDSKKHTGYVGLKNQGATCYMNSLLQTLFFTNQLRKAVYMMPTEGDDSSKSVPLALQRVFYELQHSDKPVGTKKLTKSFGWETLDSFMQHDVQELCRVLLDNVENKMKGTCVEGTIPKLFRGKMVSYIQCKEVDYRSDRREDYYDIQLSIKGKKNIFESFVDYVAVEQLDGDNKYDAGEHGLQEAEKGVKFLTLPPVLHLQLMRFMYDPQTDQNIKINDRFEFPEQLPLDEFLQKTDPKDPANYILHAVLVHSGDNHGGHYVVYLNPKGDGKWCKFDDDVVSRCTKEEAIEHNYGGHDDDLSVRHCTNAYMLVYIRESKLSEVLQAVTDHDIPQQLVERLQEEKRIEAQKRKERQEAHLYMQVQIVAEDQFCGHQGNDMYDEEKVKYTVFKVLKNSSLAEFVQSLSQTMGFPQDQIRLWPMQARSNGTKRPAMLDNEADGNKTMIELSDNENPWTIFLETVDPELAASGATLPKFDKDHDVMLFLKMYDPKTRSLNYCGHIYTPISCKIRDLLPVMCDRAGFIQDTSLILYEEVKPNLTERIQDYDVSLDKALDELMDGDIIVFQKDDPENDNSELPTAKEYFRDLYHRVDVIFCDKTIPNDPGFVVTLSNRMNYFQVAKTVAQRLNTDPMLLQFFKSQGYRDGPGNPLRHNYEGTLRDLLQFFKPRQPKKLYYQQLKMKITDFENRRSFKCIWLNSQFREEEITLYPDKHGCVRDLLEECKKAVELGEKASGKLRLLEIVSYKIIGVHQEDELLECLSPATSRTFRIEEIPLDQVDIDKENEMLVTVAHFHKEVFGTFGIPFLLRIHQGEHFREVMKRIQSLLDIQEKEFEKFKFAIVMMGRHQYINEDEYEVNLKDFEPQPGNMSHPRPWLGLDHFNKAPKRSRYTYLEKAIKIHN
Sequence of USP54 (Q70EL1 whole entry): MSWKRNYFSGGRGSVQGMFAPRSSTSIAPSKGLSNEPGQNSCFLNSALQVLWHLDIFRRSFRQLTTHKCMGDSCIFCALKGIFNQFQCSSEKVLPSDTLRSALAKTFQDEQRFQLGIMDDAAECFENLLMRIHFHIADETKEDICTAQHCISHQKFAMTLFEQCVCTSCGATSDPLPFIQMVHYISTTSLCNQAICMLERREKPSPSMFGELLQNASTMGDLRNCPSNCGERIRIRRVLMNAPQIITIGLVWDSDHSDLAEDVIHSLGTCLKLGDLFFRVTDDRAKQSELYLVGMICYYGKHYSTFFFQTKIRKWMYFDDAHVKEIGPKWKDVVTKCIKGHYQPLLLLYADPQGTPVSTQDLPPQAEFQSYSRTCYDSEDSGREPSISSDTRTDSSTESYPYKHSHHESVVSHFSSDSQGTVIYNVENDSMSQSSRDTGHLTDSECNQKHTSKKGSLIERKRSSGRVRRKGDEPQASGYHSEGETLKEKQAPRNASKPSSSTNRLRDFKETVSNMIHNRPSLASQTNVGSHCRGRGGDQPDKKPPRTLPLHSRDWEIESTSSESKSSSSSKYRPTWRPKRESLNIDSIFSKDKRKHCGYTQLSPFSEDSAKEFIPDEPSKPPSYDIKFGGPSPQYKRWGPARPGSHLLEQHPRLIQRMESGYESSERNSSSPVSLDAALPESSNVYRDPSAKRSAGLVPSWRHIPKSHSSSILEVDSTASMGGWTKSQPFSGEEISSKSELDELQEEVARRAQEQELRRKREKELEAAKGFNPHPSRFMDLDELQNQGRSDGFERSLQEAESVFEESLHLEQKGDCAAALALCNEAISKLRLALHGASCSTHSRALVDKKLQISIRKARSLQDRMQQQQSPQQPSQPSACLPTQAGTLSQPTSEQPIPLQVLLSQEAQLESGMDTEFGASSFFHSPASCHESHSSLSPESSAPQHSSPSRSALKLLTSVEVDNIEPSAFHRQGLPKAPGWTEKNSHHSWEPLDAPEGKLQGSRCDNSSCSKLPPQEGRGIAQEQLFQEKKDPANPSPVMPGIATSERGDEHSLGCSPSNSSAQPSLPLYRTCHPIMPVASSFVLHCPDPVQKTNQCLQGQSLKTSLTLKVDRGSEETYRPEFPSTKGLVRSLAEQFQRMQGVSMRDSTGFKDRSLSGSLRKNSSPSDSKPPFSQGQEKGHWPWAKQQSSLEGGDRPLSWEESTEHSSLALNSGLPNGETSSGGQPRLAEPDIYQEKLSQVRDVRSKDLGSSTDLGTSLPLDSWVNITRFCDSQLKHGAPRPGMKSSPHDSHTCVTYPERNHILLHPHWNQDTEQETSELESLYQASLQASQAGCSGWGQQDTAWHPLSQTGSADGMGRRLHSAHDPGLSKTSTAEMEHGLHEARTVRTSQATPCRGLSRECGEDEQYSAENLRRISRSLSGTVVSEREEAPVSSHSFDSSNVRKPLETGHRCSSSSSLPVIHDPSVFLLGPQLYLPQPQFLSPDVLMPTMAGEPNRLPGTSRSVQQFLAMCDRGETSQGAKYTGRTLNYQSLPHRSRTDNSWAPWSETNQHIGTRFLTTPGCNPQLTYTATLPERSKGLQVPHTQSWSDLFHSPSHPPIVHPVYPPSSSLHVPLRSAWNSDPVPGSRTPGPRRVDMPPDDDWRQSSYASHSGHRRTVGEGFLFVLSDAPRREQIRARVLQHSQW
Sequence of USP46 (P62068 whole entry): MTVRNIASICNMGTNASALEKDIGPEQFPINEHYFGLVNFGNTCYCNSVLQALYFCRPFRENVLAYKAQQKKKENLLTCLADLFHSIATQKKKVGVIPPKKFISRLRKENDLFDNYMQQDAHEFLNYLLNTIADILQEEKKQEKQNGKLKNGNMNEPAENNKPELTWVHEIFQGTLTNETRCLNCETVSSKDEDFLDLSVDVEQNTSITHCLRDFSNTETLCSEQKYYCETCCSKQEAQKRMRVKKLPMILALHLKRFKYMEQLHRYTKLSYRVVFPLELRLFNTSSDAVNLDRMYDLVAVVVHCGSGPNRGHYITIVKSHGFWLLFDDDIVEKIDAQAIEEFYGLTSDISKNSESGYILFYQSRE

Cc1c(C#N)c(NC(=O)CCl)n(Cc2ccco2)c1C
inactive: USP42 0.0887 | USP46 -0.16 | USP47 -0.217 | USP48 -0.398 | USP5 -0.329 | USP54 -0.38 | USP7 -0.563 | USP8 -0.000142
